Experimental data: PubChem BioAssay (Tox21)
Where “and” joins values, the source holds several entries; their conditions need not be identical. Equal entries are not always repeated. Records with an inconclusive call do not appear. Calls of active or inactive are those of the source. Unless noted, the call rests on the fitted dose curve; in most records, active means well fitted curve in the direction sought with a large enough effect in the repeat runs; inconclusive means weak or mixed curves; inactive means no such curve, though single readings can be large; an effect the other way counts as inactive or inconclusive.

What was measured:
[1] = qHTS assay to identify small molecule agonists of the hypoxia (HIF-1) signaling pathway - cell viability counter screen (AID 1224844; calls by dose curve; further: nearly all actives have a fitted effect of over 50% in size)
Outline: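 HRE-bla ME-180; 0.5% dFBS; cpd 17 h, 37C, 5% CO2; CellTiter-Glo lum., 30 min RT, post-FRET read, same wells.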

[2] = qHTS assay to identify small molecule agonists of H2AX (AID 1224845; active means well fitted activation curve with a large enough effect in the signal ratio in the repeat runs, not every such curve was filed as active; the % refers to the signal ratio)
Outline: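 Wild-type CHO-K1 cells, plated overnight, exposed 3hr at 37C to 15 concentrations (0.76% DMSO final). Lysed, then HTRF anti-pH2AX (S139) cryptate and anti-H2AX-d2 antibodies, 24 hr room temperature; 665/620 nm emission read.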

[3] = qHTS assay to identify small molecule agonists of the hypoxia (HIF-1) signaling pathway (AID 1224846; active means well fitted activation curve with a large enough effect in the signal ratio in the repeat runs, not every such curve was filed as active; the % refers to the signal ratio)
Outline: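 Reporter induction in HRE-bla ME-180 cells is taken as agonism: cells sit 5 hrs after plating, receive compounds or DMSO only, incubate 17 hrs at 37C under 5% CO2, and are loaded with CCF4-AM for beta-lactamase FRET measurement.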

[4] = qHTS assay to identify small molecule agonists of H2AX - cell viability counter screen (AID 1224847; calls by dose curve; further: top concentration of the series differs between compounds; nearly all actives have a fitted effect of over 30% in size)
Outline: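 Quantitative HTS viability measurement: CHO-K1 wild-type cells in serum (10% FBS) medium, short 3 hr drug exposure at 37C with 0.76% DMSO, CellTiter-Glo luminescent detection.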

[5] = qHTS RealTime-Glo MT Cell Viability Assay in HepG2 cells - 24 hour (AID 1224867); further: nearly all actives have a fitted effect of over 50% in size
Outline: (§1)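 HepG2 cells (600/well) were dispensed with RealTime-Glo reagents, incubated 5 h at 37 °C, then treated with compounds in DMSO for up to 40 h. Nonlytic NanoLuc luminescence reflecting viable cells was read at each stated time point.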

[6] = qHTS RealTime-Glo MT Cell Viability Assay in HEK293 cells - 32 hour (AID 1224868); further: top concentration of the series differs between compounds; nearly all actives have a fitted effect of over 50% in size
Outline: (§2)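 HEK293 cells seeded with NanoLuc/prosubstrate reagent, rested 5 h at 37 C, then dosed and kept at 37 C up to 40 h. Nonlytic real-time luminescence from viable cells read at 0, 8, 16, 24, 32 and 40 h.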

[7] = A CellTox Green Cytotoxicity Assay to monitor cytotoxicity in HEK293 cells - 0 hour (AID 1224869); further: nearly all actives have a fitted effect of over 50% in size
Outline: (§3)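 Tox21 screen in HEK293: membrane-impermeant cyanine dye fluoresces on binding dead-cell DNA; compound pinned 5 h post-seeding, plates held at 37 C, signal read repeatedly through 40 h.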

[8] = A CellTox Green Cytotoxicity Assay to monitor cytotoxicity in HEK293 cells - 40 hour (AID 1224871); further: nearly all actives have a fitted effect of over 45% in size
Outline: as §3

[9] = qHTS RealTime-Glo MT Cell Viability Assay in HEK293 cells - 16 hour (AID 1224872)
Outline: as §2

[10] = qHTS RealTime-Glo MT Cell Viability Assay in HepG2 cells - 8 hour (AID 1224873); further: nearly all actives have a fitted effect of over 55% in size
Outline: (§4)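 HepG2 cells (600/well) mixed with RealTime-Glo MT reagent, settled 5 h at 37 C/5% CO2 before compound addition. Nonlytic NanoLuc luminescence from viable-cell prosubstrate reduction read repeatedly during 40 h treatment at 37 C.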

[11] = qHTS RealTime-Glo MT Cell Viability Assay in HEK293 cells - 40 hour (AID 1224874); settings: RealTime-Glo luminescence; max response: active compounds read low; further: nearly all actives have a fitted effect of over 50% in size
Outline: (§5)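 HEK293 + NanoLuc + prosubstrate, 600 cells/well; 5 h, 37 C/5% CO2; compound 23 nL in DMSO by pintool; 37 C; luminescence read at 0, 8, 16, 24, 32 and 40 h time points.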

[12] = A CellTox Green Cytotoxicity Assay to monitor cytotoxicity in HEK293 cells - 24 hour (AID 1224875); further: series mostly up to about 77 µM; nearly all actives have a fitted effect of over 45% in size
Outline: as §3

[13] = qHTS RealTime-Glo MT Cell Viability Assay in HepG2 cells - 32 hour (AID 1224877); further: nearly all actives have a fitted effect of over 55% in size
Outline: as §1

[14] = A CellTox Green Cytotoxicity Assay to monitor cytotoxicity in HepG2 cells - 24 hour (AID 1224878); further: nearly all actives have a fitted effect of over 45% in size
Outline: (§6)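 Measurements at 0, 8, 16, 24, 32 and 40 h of treatment captured CellTox Green fluorescence in HepG2 cells that had been co-plated with reagent and preincubated 5 h at 37 C/5% CO2.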

[15] = A CellTox Green Cytotoxicity Assay to monitor cytotoxicity in HepG2 cells - 40 hour (AID 1224879); further: nearly all actives have a fitted effect of over 40% in size
Outline: as §6

[16] = qHTS RealTime-Glo MT Cell Viability Assay in HEK293 cells - 0 hour (AID 1224880); further: top concentration of the series differs between compounds; nearly all actives have a fitted effect of over 45% in size
Outline: as §5

[17] = qHTS RealTime-Glo MT Cell Viability Assay in HepG2 cells - 40 hour (AID 1224870); further: nearly all actives have a fitted effect of over 50% in size
Outline: as §4

[18] = A CellTox Green Cytotoxicity Assay to monitor cytotoxicity in HepG2 cells - 16 hour (AID 1224876); further: nearly all actives have a fitted effect of over 45% in size
Outline: as §6

[19] = qHTS assay to identify small molecule antagonists of the estrogen related receptor (ERR) signaling pathway from Tox21 library (AID 1224848); further: nearly all actives have a fitted effect of over 50% in size
Outline: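 Quantitative high-throughput format: ERR reporter cells (2,000/well) pre-incubated 6 h, treated 18 h at 37 C with compounds in DMSO alongside positive and negative controls, then read by ONE-Glo luminescence.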

[20] = qHTS assay to identify small molecule agonists of the estrogen related receptor (ERR) signaling pathway from Tox21 library (AID 1224849; calls by dose curve; further: nearly all actives have a fitted effect of over 15% in size)
Outline: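 Tox21 compounds tested for ERR agonism in an NTP reporter cell line: 18 h treatment at 37 C, then ONE-Glo luminescence.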
On the % scale 0 is the no-effect control and ±100 the full control effect.

CC(C)OC(=O)COc1ccc(Cl)cc1Cl
inactive: outcome [1] | outcome [2] | outcome [3] | outcome [4] | Potency [5] | Potency [6] | outcome [7] | Potency [8] | Potency [9] | Potency [10] | max response [11] 8.21% and -2.23% | Potency [12] | outcome [13] | Potency [14] | Potency [15] | outcome [16]

CCCCCCCCCCN
inactive: outcome [1] | outcome [2] | outcome [3] | outcome [4] | Potency [5] | Potency [6] | outcome [7] | outcome [17] | Potency [8] | Potency [9] | max response [11] 0.163% and 1.85% | Potency [12] | outcome [18] | outcome [13] | Potency [14] | Potency [15] | outcome [16]

CC(=O)Oc1ccc(C)cc1
inactive: outcome [1] | outcome [2] | outcome [3] | outcome [4] | Potency [6] | outcome [7] | Potency [8] | Potency [9] | max response [11] 7.12% and 1.96% | Potency [12] | outcome [18] | outcome [13] | Potency [14] | Potency [15] | outcome [16]

CCO[Si](CCC#N)(OCC)OCC
inactive: outcome [1] | outcome [2] | outcome [3] | outcome [4] | Potency [6] | outcome [7] | outcome [17] | Potency [8] | Potency [9] | Potency [10] | max response [11] 7.39% and 2.23% | Potency [12] | outcome [13] | Potency [14] | Potency [15] | outcome [16]

NC(=S)NNC(N)=S
inactive: outcome [1] | outcome [2] | outcome [3] | outcome [4] | Potency [6] | outcome [7] | outcome [17] | Potency [8] | Potency [9] | Potency [10] | max response [11] 7.65% and -11.1% | Potency [12] | outcome [18] | outcome [13] | Potency [14] | Potency [15] | outcome [16]

CC(C)CCCCCCCOC(=O)CCCCC(=O)OCCCCCCCC(C)C
inactive: outcome [1] | outcome [2] | outcome [3] | outcome [4] | Potency [6] | outcome [7] | outcome [17] | Potency [8] | Potency [9] | Potency [10] | Potency [12] | outcome [13] | Potency [14] | Potency [15] | outcome [16]

C=C(C)C(=O)OCC(C)C
inactive: outcome [1] | outcome [2] | outcome [3] | outcome [4] | Potency [6] | outcome [7] | outcome [17] | Potency [8] | Potency [9] | Potency [10] | Potency [12] | outcome [18] | outcome [13] | Potency [14] | Potency [15] | outcome [16]

COCCCN
inactive: outcome [1] | outcome [2] | outcome [3] | outcome [4] | Potency [6] | outcome [7] | outcome [17] | Potency [8] | Potency [9] | Potency [10] | max response [11] 3.35% and 3.08% | Potency [12] | outcome [18] | outcome [13] | Potency [14] | Potency [15] | outcome [16]

CN/C(=C\[N+](=O)[O-])NCCSCc1csc(CN(C)C)n1
inactive: outcome [1] | outcome [2] | outcome [4] | Potency [6] | outcome [7] | Potency [8] | Potency [9] | Potency [10] | Potency [12] | outcome [18] | outcome [13] | Potency [14] | Potency [15] | outcome [16]

CCNc1ccccc1
inactive: outcome [1] | outcome [2] | outcome [3] | outcome [4] | Potency [6] | outcome [7] | Potency [8] | Potency [9] | Potency [10] | Potency [12] | outcome [18] | outcome [13] | Potency [14] | Potency [15] | outcome [16]

NCCN1CCNCC1
inactive: outcome [1] | outcome [2] | outcome [3] | outcome [4] | Potency [6] | outcome [7] | outcome [17] | Potency [8] | Potency [9] | Potency [10] | Potency [12] | outcome [18] | outcome [13] | Potency [14] | Potency [15] | outcome [16]

O=S(=O)(O)c1ccc(N=Nc2c(O)ccc3cc(S(=O)(=O)O)ccc23)cc1
inactive: outcome [1] | outcome [3] | outcome [4] | outcome [19] | outcome [20] | Potency [6] | outcome [7] | Potency [8] | Potency [10] | max response [11] -20% | Potency [12] | outcome [18] | Potency [14] | Potency [15] | outcome [16]

CN(C)c1ccc(O)c2c1C[C@H]1C[C@H]3[C@H](N(C)C)C(=O)C(C(N)=O)=C(O)[C@@]3(O)C(=O)C1=C2O
inactive: outcome [1] | outcome [2] | outcome [3] | outcome [4] | Potency [6] | outcome [7] | outcome [17] | Potency [8] | Potency [9] | Potency [10] | Potency [12] | outcome [13] | Potency [14] | Potency [15] | outcome [16]
